The full list was thinned out, with hits kept by preference.
Methyltransferases: Primary Screen for Target Class Profiling of Small Molecule Inhibitors of Methyltransferases. hit rate 3.9% among 25,000. calls only at 40 µM. purified enzyme, MTase-Glo SAH luminescence; hits give low values; call rule not given here
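Each enzyme was reacted with SAM and its substrate, with compounds tested once at 40 uM; SAH formed was read by MTase-Glo luminescence.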
* marks the source's active call; other numbers are inactive results; i = inactive; + = active, no number; ! = not active in a repeat. % is scaled to controls: 0 for no effect and ±100 for the full control effect.

SMILES | Methyltransferases
COCC(=O)N(C)Cc1ccc(F)cc1 | i
N[C@@H](Cc1cc(I)c(Oc2ccc(O)c(I)c2)c(I)c1)C(=O)O | +!
Cc1c(OCc2cccc(-c3ccc(C(=O)O)cc3)c2)cc2c(c1C)C(=O)C(C1CCCC1)C2 (configuration not stated) | +
CC1CCC(NC(=O)c2cc3n(n2)CC(C)(C(=O)NC2CCCCCC2)N(C)C3=O)CC1 (configuration not stated) | i
CC(C)c1cc2c(N3CCN(C4=NCC(C)(C)S4)CC3)ncnc2s1 | +
COc1ccccc1CNC(=O)C1(C)Cn2c(cc3ccccc32)C(=O)N1Cc1cccc(C)c1 (configuration not stated) | i
CCOC(=O)c1cc2n(n1)CC(C)(C(=O)NC1CCCC1)N(c1ccc(OCC)cc1)C2=O (configuration not stated) | i
CCN(CC)CCOc1ccc(Nc2ncc3cc(-c4c(Cl)cccc4Cl)c(=O)n(C)c3n2)cc1 | +
O=C(NCc1ccc2c(c1)OCO2)c1ccc2c(=O)[nH]c3c(C(=O)NCC4CCCO4)sc(=S)n3c2c1 (configuration not stated) | i
CC1(C(=O)NC2CCCCCC2)Cn2c(cc3occc32)C(=O)N1CCCN1CCCCCC1 (configuration not stated) | i
COc1cc2c(cc1OC)CN(CCc1ccc(NC(=O)c3cc(OC)c(OC)cc3NC(=O)c3cnc4ccccc4c3)cc1)CC2 | i
NC(=O)CN1C(=O)[C@@H]2CN(C(=O)c3cccs3)CCN2C1=O | i
COc1ccc(C(=O)N2CCN(c3cc(-c4cccs4)[nH]n3)CC2)cc1OC | i
CC1CCCCN1CCNC(=O)CCc1nnc2n(Cc3ccc(F)cc3)c(=O)c3ccccc3n12 (configuration not stated) | +
COc1ccccc1CNC(=O)C1c2c(n(C)c3ccccc23)SCC(=O)N1Cc1cccnc1 (configuration not stated) | i
COc1cc(/C=N\NC(=O)c2ccc3c(c2)OCO3)ccc1OCc1ccccc1 | +
COc1ccc(CN2C(=O)c3cc4sccc4n3CC2(C(=O)NC2CCCCCCC2)c2ccccc2)cc1 (configuration not stated) | i
CCCn1c(=O)c2ccc(C(=O)NCC(C)C)cc2n2c(SCC(=O)Nc3cccc(C)c3)nnc12 | i
CC1(C(=O)NC2CCCC2)Cn2cnc(C(=O)NCCc3ccco3)c2C(=O)N1C1CC1 (configuration not stated) | i
Cc1ccc(NC(=O)c2cc3n(n2)CC(C)(C(=O)NC2CCCCCC2)N(C)C3=O)cc1Cl (configuration not stated) | i
Cc1ccccc1NC(=O)Cn1nc2n(CC(C)C)c(=O)c3ccc(C(=O)NCC(C)C)cc3n2c1=O | i
CC(C)OCCCn1c(=O)c2ccccc2n2c(CCC(=O)NCc3ccc(F)cc3)nnc12 | i
COC(=O)CNC(=O)NCCc1ncc(C)n1C1CCCC1 | i
CCOc1ccc(-c2cc(NC(=O)c3c(F)cccc3F)c(C(=O)O)s2)cc1 | +
Cc1ccc(-n2ccnc2-c2cc3n(n2)CCNC3)cc1N1CCCC1=O | i
SMILES | Methyltransferases
CCn1c(=O)c(-c2ccc(-c3cncs3)cc2Cl)cc2cnc(Nc3ccc(N4CCN(C)CC4)cc3)nc21 | i
CN1C(=O)c2cc(C(=O)N3CCN(c4ncccn4)CC3)nn2CC1(C)C(=O)NC1CCCCCC1 (configuration not stated) | i
CCC1CCCCN1CCCNC(=O)CCn1ccc2cc(S(=O)(=O)N3CCCCC3)ccc21 (configuration not stated) | i
OC[C@H]1O[C@@H](OC(CCCCc2ccc(O)cc2)CCc2ccc(O)cc2)[C@H](O[C@@H]2OC[C@](O)(CO)[C@H]2O)[C@@H](O)[C@@H]1O (some centres not stated) | i
COC(=O)c1cc2n(n1)CC(C)(C(=O)NC1CCCCC1)N(Cc1ccccc1Cl)C2=O (configuration not stated) | i
CC(CCc1ccccc1)NCC(O)c1ccc(O)c(C(N)=O)c1 (configuration not stated) | i
Cn1c(=O)c2ccc(C(=O)NC3CCCC3)cc2n2c(SCc3cccc(F)c3)nnc12 | i
CC(C)CCn1c(=O)c2ccccc2n2c(=O)n(CC(=O)Nc3ccc4c(c3)OCCO4)nc12 | i
O=C(c1ccc2c(=O)nc3c(-c4cccc(F)c4)n[nH]n3c2c1)N1CCN(c2ccc(F)cc2)CC1 | i
CC1(C(=O)NC2CCCCC2)Cn2nc(-c3ccco3)cc2C(=O)N1Cc1ccc(Cl)cc1 (configuration not stated) | i
CC(C)=C1C[C@@]2(C)C(=CC1=O)CC[C@@H](O)[C@@H]2C | i
Cc1nc(N=Nc2cc(S(=O)(=O)O)c3cc([N+](=O)[O-])cc(S(=O)(=O)O)c3c2)c(COP(=O)(O)O)c(C=O)c1O | +
COc1cccc(C(=O)N2CCCC(COc3ccccc3C(=O)N3CCOCC3)C2)c1 (configuration not stated) | i
O=C1NC(=O)/C(=C/c2ccc3nccnc3c2)S1 | i
Cc1cc2[nH]c(=O)[nH]c2cc1S(=O)(=O)NC1CCCCC1 | i
Cc1ccc(NC(=O)CSc2nnc3n(Cc4ccccc4)c(=O)c4ccccc4n23)cc1 | i
Cc1ccc(Cn2nc3n(Cc4ccccc4)c(=O)c4ccc(C(=O)NCC(C)C)cc4n3c2=O)cc1 | i
C=CCc1ccc(O[C@@H]2O[C@H](CO)[C@@H](O)[C@H](O)[C@H]2O)c(O[C@@H]2O[C@H](CO)[C@@H](O)[C@H](O)[C@H]2O)c1 | i
CCC(C)NC(=O)c1ccc2c(=O)n(C)c3nn(Cc4cc(C)ccc4C)c(=O)n3c2c1 (configuration not stated) | i
NC(N)=NC(=O)c1cnn(-c2cccc3ncccc23)c1C1CC1 | +
O=C1c2cc(N3CCOCC3)nc(-c3cccc(CO)c3)c2CN1c1ccccc1 | i
Cc1[nH]c(=O)c(C#N)cc1-c1ccncc1 | i
C=C1C(=O)OC[C@@H]1C/C=C(\C)CC1CC(C)C(=O)O1 (some centres not stated) | +
CCCn1c(=O)c2cc(F)ccc2n2c(SCC(=O)NCc3ccccc3Cl)nnc12 | i
Cn1cncc1C(N)(c1ccc(Cl)cc1)c1ccc2c(c1)c(-c1cccc(Cl)c1)cc(=O)n2C (configuration not stated) | +
SMILES | Methyltransferases
C[C@@H]1O[C@@H](O[C@@H]2[C@@H](O)[C@H](O[C@@H]3[C@@H](O)[C@@H](O)[C@H](O[C@H]4[C@H](OC(=O)[C@]56CCC(C)(C)C[C@H]5C5=CCC7[C@@]8(C)C[C@H](O)[C@H](O[C@@H]9O[C@H](C(=O)O)[C@@H](O)[C@H](O)[C@H]9O)[C@@](C)(CO)C8[C@H](O)C[C@@]7(C)[C@]5(C)CC6)OC[C@H](O)[C@@H]4O)O[C@H]3C)OC[C@H]2O)[C@H](O)[C@H](O)[C@H]1O (some centres not stated) | i
COc1ccc(C)cc1NC(=O)CCC[C@@H]1[C@H]2CCCN3CCC[C@@H](CN1C)[C@@H]23 | i
COc1cccc(C(=O)N2CCC3(CC2)CCN(CCc2ccccc2)c2ccccc2O3)c1 | i
O=C(Cn1nc2n(Cc3ccc(F)cc3)c(=O)c3ccccc3n2c1=O)c1ccc(F)cc1 | i
C=C1C(=O)OC2/C=C(\COC(C)=O)CC/C=C(\C=O)CC(OC(=O)CC(C)C)C12 (configuration not stated) | i
CC(C)c1ccc(NC(=O)Cn2c(=O)oc3cc(S(=O)(=O)NCc4ccccc4)ccc32)cc1 | +
O=C(c1ccncc1)N1CCC(Nc2cccnc2)C1 (configuration not stated) | i
COc1ccc2c(c1)c(NC(C)=O)c1n2CC(C)(C(=O)NC2CCCCCC2)N(CCC(C)C)C1=O (configuration not stated) | i
